From PubChem
An excerpt weighted towards active compounds, which were near 7.3% of everything screened.
HCV inh: blocks hepatitis C virus; Huh7.5.1 HCVcc-Cre infection, luciferase reporter, 44 h; Potency, µM (highest dose often 41.8 µM), without a hit: at the highest dose activity change, negative = inhibition, hits mostly inhibitors; hit rate 3.4% among 340,000; active means well fitted inhibition curve with a large enough effect; inconclusive means small, poorly fitted or top-dose-only effect, or another doubt; inactive means no such curve, though single readings can be large or run the other way; further: potency means the concentration at half of the fitted maximal effect
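Luciferase read-out (15 sec integration) after a 15 min room-temperature substrate step quantifies HCVcc-Cre infection. Cells, 1,000 per well, had compound added 4 h post-plating, then virus at ~0.5 moi, and were cultured 44 h.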
FMDV antiviral: foot and mouth disease virus antiviral activity; AID 1159524; Potency, µM (series often up to 57.9 µM), for the others: at the top dose activity change, negative = inhibition, actives largely listed as inhibitors; hit rate 1.2% among 410,000; FMDV antiviral cell-based qHTS; calls by dose curve; tested in HEK293T cells; further: read-out not given here; potency means the concentration at half of the fitted maximal effect; nearly all actives have a fitted effect of over 45% in size
Vaccinia mCherry: inhibitors of vaccinia virus infection (mCherry reporter signal); Potency, µM (series often up to 36.5 µM), for the others: at the top dose activity change, negative = inhibition, most hits filed as inhibitors; hit rate 0.63% among 310,000; Vaccinia virus mCherry reporter infection, fluorescence; calls by dose curve; tested in A549 cells; further: potency means the concentration at half of the fitted maximal effect; nearly all actives have a fitted effect of over 35% in size
VACV Venus inh: inhibitors of vaccinia virus (Venus reporter). Potency, µM (series often up to 36.5 µM), without a hit: top-dose activity change, negative = inhibition, hits mostly inhibitors. Vaccinia virus Venus reporter expression, fluorescence. hit rate 0.46% among 330,000. AID 720580; calls by dose curve; tested in A549 cells; further: potency means the concentration at half of the fitted maximal effect; nearly all actives have a fitted effect of over 30% in size
HCMV inh: inhibitors of human cytomegalovirus; HFF cells, HCMV-luciferase reporter, 72 h; stronger effect = lower value; activity change, negative = inhibition, % at 57.5 µM; hit rate 4.5% among 410,000; AID 1259415; in the data active means activity change below about -60%; inconclusive means no clear call, values can overlap the other calls; inactive means above about -39%
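Cell-based, HFFs, 1000 cells/well, 16 h 37C; cpds in DMSO + HCMV-luc, MOI 1 PFU/cell; 72 h 37C; OneGlo luminescence after 5 min RT; norm. to buffer vs Salinomycin 10uM.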
Active calls of the source: *; i = inactive; ? = inconclusive; nt = no result given; ! = a repeat was not active; [ ] = remark or other dose. On the % scale 0 is the no-effect control and ±100 the full control effect.

SMILES	HCV inh	FMDV antiviral	Vaccinia mCherry	VACV Venus inh	HCMV inh
COc1ccc(/C=C2\Cc3ccccc3C2=O)cc1OC	-15%	43%	-9%	-18%	?
Fc1cccc(F)c1-n1c(CN2CCCCC2)csc1=S	?	-25%	-23%	-20%	-68*
CCNC(=O)O/N=C(\C)c1sc(-c2ccccc2)nc1C	11µM*	-8%	-7%	-15%	63
CCN(CC)S(=O)(=O)c1cc(NC(=O)C2CC(=O)N(Cc3ccccc3)C2)ccc1Cl (stereo not drawn)	11µM*	11µM*	nt	nt	-63*
Cn1c(-c2cccc(OCc3ccccc3)c2)nc2c1c(=O)[nH]c(=O)n2Cc1ccccc1	3%	35µM*	-16%	-3%	-15
Cc1ccccc1-c1noc(-c2ccc(O)cc2)n1	14µM*	nt	i	-19%	-17
O=C(NCc1ccncc1)c1ccc(Oc2ccccc2)cc1	?	-15%	-20%	-9%	-18
Nc1ncnc2c1ncn2C1OC(CO)C(O)C1O (stereo not drawn)	15%	18%	-6%	6%	62
CCOc1ccccc1CNC(=O)CN1C(=O)C2CCCCN2c2ccc(C(=O)N(C)C)cc21 (stereo not drawn)	nt	-12%	-4%	-3%	12
Cc1ccnc(NC(=O)CS(=O)(=O)Cc2ccccc2)c1	-6%	34%	-2%	-5%	-99*
COCCn1c(C)cc(/C=C2/NC(=O)N(c3cccc(Cl)c3)C2=O)c1C	?	-21%	?	?	-66*
O=C(O)COc1ccc(NC(=O)c2ccc3c(c2)C(=O)N(CC2CCCO2)C3=O)cc1 (stereo not drawn)	nt	0%	i	-8%	-13
Cc1sc(NC(=O)c2cc(-c3ccccc3)nc3ccccc23)c(C(N)=O)c1C	13µM*	-25%	-18%	-17%	-32
O=Cc1ccc(I)cc1	nt	nt	-3%	-15%	nt
CCOC(=O)c1cccn1C1C(=O)N(Cc2ccc(C(C)C)cc2)c2ccc(Cl)cc21 (stereo not drawn)	nt	nt	nt	nt	-12
Cc1cc(C)cc(N2C(=O)NC(=O)/C(=C\C=C\c3ccco3)C2=O)c1	?	14µM*	-4%	22%	-99*
O=C(Nc1nc2ccccc2[nH]1)c1ccc(F)cc1	10%	20µM*	nt	nt	74
C=CC(=O)N1C/C(=C/c2ccc(Cl)cc2)C(=O)/C(=C\c2ccc(Cl)cc2)C1	4.5µM*	8.9µM*	2.8µM*	5.6µM*	-100*
COC(=O)c1sc(NC(=O)c2cc(-c3ccccc3)nc3ccccc23)c(C#N)c1C	11µM*	3.2µM*	16µM*	?	-97*
S=c1[nH]nc(COc2ccccc2)n1/N=C/c1c(Cl)cccc1Cl	8%	-19%	nt	nt	-103*
CC1CC(N(C(=O)c2ccc(Cl)cc2)c2ccccc2)c2ccccc2N1C(=O)c1ccco1 (stereo not drawn)	10µM*	?	nt	?	-27
CC1CCC(NC(=O)c2ccc(/C=C3\Oc4ccccc4N(C)C3=O)cc2)CC1 (stereo not drawn)	10%	nt	nt	nt	nt
OCC[C@H]1C[C@H](O)[C@@H](O)[C@]2(CCc3ccccc3CO2)O1	0.56µM*	-21%	-8%	-19%	6
COc1ccc(OC)c(-c2csc(NC(=O)Cc3ccc(OC)c(OC)c3)n2)c1	?	-22%	7%	0%	-18
COc1ccc(N2CC(C(=O)Nc3nccs3)CC2=O)cc1 (stereo not drawn)	17%	-7%	nt	nt	-78*
SMILES	HCV inh	FMDV antiviral	Vaccinia mCherry	VACV Venus inh	HCMV inh
Nc1[nH]c2cc([N+](=O)[O-])ccc2c1-c1ccccn1	13µM*	-8%	?	56%	20
COc1ccc(OCC(=O)Nc2ccc(C)cc2)cc1	2%	31%	nt	nt	-97*
Cc1cccc(NC(=S)NC(C)(C)CC(C)(C)C)c1	-24%	-18%	-25%	-16%	-65*
O=C(NCc1nc(-c2ccc(C(F)(F)F)cc2)no1)Nc1ccc(OC(F)(F)F)cc1	?	-12%	?	?	-97*
N#Cc1cccc2c1-c1ccccc1/C2=N/NC(N)=S	13µM*	35µM*	?	?	nt
COc1ccc(C(CNC(=O)c2cc3c(s2)CCC(C)C3)N2CCOCC2)cc1 (stereo not drawn)	?	-25%	nt	nt	?
Cc1ccc(N2C(=O)C(CC(=O)Nc3cccc(F)c3)N(CCc3ccccc3F)C2=O)cc1 (stereo not drawn)	nt	38%	-22%	-4%	23
O=C(Cc1ccccc1)NCC(=O)OCC(=O)c1cccc2ccccc12	nt	nt	-20%	-7%	nt
C#CCOCCOCCOCCNc1nc(N2CCN(C(=O)Cn3cc(CCCN=C(N)N)nn3)CC2)nc(N2CCN(C(=O)[C@H]([C@@H](C)CC)n3cc(CCCCN)nn3)CC2)n1	20%	-17%	i	-15%	-26
Cc1ccc(NC(=O)CSc2nc(N)c3c4c(sc3n2)CSC(C)(C)C4)cc1	11µM*	?	-7%	?	33
CCOC(CCn1c(SCc2cccc([N+](=O)[O-])c2)nc2ccccc2c1=O)OCC	?	?	-20%	-19%	16
O=C(CN1CCC(C(=O)c2ccc(F)cc2)CC1)NCc1ccccc1F	11µM*	?	?	-18%	-8
CCOCCOC(=O)c1[nH]c2c(c1C)C(=O)CC(c1cc(OC)c(OC)c(OC)c1)C2 (stereo not drawn)	5µM*	28µM*	1%	-15%	-62*
Cn1c(=O)c(Nc2ccc(O)cc2)c2c3c(cccc31)C(=O)c1ccccc1-2	?	-11%	-28%	-20%	-61*
COc1cc(C(=O)NCC(c2cccs2)N(C)C)cc(Cl)c1OC(C)C (stereo not drawn)	?	30%	i	-24%	-61*
CCN(CC)S(=O)(=O)c1ccc2c(c1)c(=O)c(C(=O)NCCCN(C)c1ccccc1)cn2C	18%	?	nt	nt	23
Cc1ccc(-n2nc3c(N4CCC(C(=O)N5CCCCCC5)CC4)nnc(C)c3c2C)cc1	-26%	-26%	nt	nt	nt
O=C(Nc1ccc(N2CCOCC2)cc1N1CCOCC1)c1ccc(Cl)cc1	?	-27%	-16%	-3%	-13
COc1ccc(C(=O)N2CCN(Cc3ccc(OC)c(OC)c3)CC2)cc1	4%	-15%	i	-5%	30
CCCC(=O)N(c1ccc2oc(C)c(C(C)=O)c2c1)S(=O)(=O)c1ccc(CC)cc1	nt	?	?	?	-93*
COc1ccccc1Nc1nc(N)nc(CN2CCN(Cc3ccccc3)CC2)n1	6%	-18%	nt	nt	22
COc1cccc(C(=O)Nc2cccc(C(=O)NCC(C)C)c2)c1	?	-1%	-4%	-16%	-10
COc1cccc(Cn2c(CNC(=O)Cc3cccc(C)c3)nc3cccnc32)c1	nt	1%	-9%	-9%	?
CN1[C@@H]2CC[C@H]1CC(OC1c3ccccc3CCc3ccccc31)C2 (stereo partly drawn)	1.3µM*	?	-15%	-24%	-38
CCOC(=O)c1ccc(N2C(=O)c3n[nH]c(C)c3C2c2ccccn2)cc1 (stereo not drawn)	13%	-4%	i	-15%	-6
CCOc1ncccc1C(=O)N1CCN(c2cccc(C)c2C)CC1	?	?	-12%	?	-96*
